# Source: the supplement of paper PMC12282887
# ± gives the standard deviation of the averaged measurements.
# What was measured:
# Assay in all cases: promoter activity interaction Z-score (Lux/OD deviation from empty-vector control); higher = stronger promoter induction by the compound
# [1] = tested on: E. coli BW25113 acrABp lux reporter
# Outline: (§1)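 Reporter strains of E. coli BW25113 grew at 37°C in 40 µl LB Lennox in 384-well plates. Readings of OD600 and luminescence were taken every 30 min over 12 h, integrated over 0–8 h (wild type) or 1–9 h (deletion strains), and wells below 10% of the median growth value were excluded. Scores are Z-transformed residuals of growth-normalised luminescence from a fit against a control.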
# [2] = tested on: E. coli BW25113 micFp lux reporter
# Outline: as §1
# [3] = tested on: E. coli BW25113 ompFp lux reporter
# Outline: as §1
# [4] = tested on: E. coli BW25113 robp lux reporter
# Outline: as §1
# [5] = tested on: E. coli BW25113 soxSp lux reporter
# Outline: as §1
# [6] = tested on: E. coli BW25113 tolCp lux reporter
# Outline: as §1
# [7] = 23.5 µg/ml, genetic background: wild type
# [8] = 23.5 µg/ml, genetic background: ΔmarA
# [9] = 23.5 µg/ml, genetic background: Δrob
# [10] = 23.5 µg/ml, genetic background: ΔsoxS
# [11] = 47.1 µg/ml, genetic background: wild type
# [12] = 47.1 µg/ml, genetic background: ΔmarA
# [13] = 47.1 µg/ml, genetic background: Δrob
# [14] = 47.1 µg/ml, genetic background: ΔsoxS
# [15] = 94.1 µg/ml, genetic background: wild type
# [16] = 94.1 µg/ml, genetic background: ΔmarA
# [17] = 94.1 µg/ml, genetic background: Δrob
# [18] = 94.1 µg/ml, genetic background: ΔsoxS
# [19] = 188.3 µg/ml, genetic background: wild type
# [20] = 188.3 µg/ml, genetic background: ΔmarA
# [21] = 188.3 µg/ml, genetic background: Δrob
# [22] = 188.3 µg/ml, genetic background: ΔsoxS
smiles,measurement,setting,value
C[C@H](CCC(=O)O)[C@H]1CC[C@H]2[C@@H]3CC[C@@H]4C[C@H](O)CC[C@]4(C)[C@H]3CC[C@]12C [Lithocholic acid],promoter activity interaction Z-score,[1]; [7],0.128 ± 0.083
same,promoter activity interaction Z-score,[1]; [8],1.34 ± 2.3
same,promoter activity interaction Z-score,[1]; [9],0.0671 ± 0.095
same,promoter activity interaction Z-score,[1]; [10],-0.142 ± 0.031
same,promoter activity interaction Z-score,[1]; [11],0.171 ± 0.17
same,promoter activity interaction Z-score,[1]; [12],0.66 ± 0.77
same,promoter activity interaction Z-score,[1]; [13],0.304 ± 0.021
same,promoter activity interaction Z-score,[1]; [14],-0.0227 ± 0.072
same,promoter activity interaction Z-score,[1]; [15],-0.00199 ± 0.34
same,promoter activity interaction Z-score,[1]; [16],0.576 ± 0.88
same,promoter activity interaction Z-score,[1]; [17],-0.304 ± 0.19
same,promoter activity interaction Z-score,[1]; [18],-0.652 ± 0.55
same,promoter activity interaction Z-score,[1]; [19],-0.12 ± 0.18
same,promoter activity interaction Z-score,[1]; [20],0.897 ± 2.2
same,promoter activity interaction Z-score,[1]; [21],-0.207 ± 0.095
same,promoter activity interaction Z-score,[1]; [22],-0.566 ± 1.5
same,promoter activity interaction Z-score,[2]; [7],-0.113 ± 0.26
same,promoter activity interaction Z-score,[2]; [8],0.16 ± 0.35
same,promoter activity interaction Z-score,[2]; [9],0.238 ± 0.17
same,promoter activity interaction Z-score,[2]; [10],-0.193 ± 0.12
same,promoter activity interaction Z-score,[2]; [11],0.314 ± 0.66
same,promoter activity interaction Z-score,[2]; [12],0.226 ± 0.41
same,promoter activity interaction Z-score,[2]; [13],0.0535 ± 0.017
same,promoter activity interaction Z-score,[2]; [14],0.243 ± 0.36
same,promoter activity interaction Z-score,[2]; [15],0.275 ± 0.18
same,promoter activity interaction Z-score,[2]; [16],0.187 ± 0.33
same,promoter activity interaction Z-score,[2]; [17],0.0887 ± 0.27
same,promoter activity interaction Z-score,[2]; [18],-0.363 ± 0.17
same,promoter activity interaction Z-score,[2]; [19],-0.215 ± 0.76
same,promoter activity interaction Z-score,[2]; [20],0.379 ± 0.47
same,promoter activity interaction Z-score,[2]; [21],-0.0294 ± 0.12
same,promoter activity interaction Z-score,[2]; [22],-0.253 ± 0.14
same,promoter activity interaction Z-score,[3]; [7],-0.331 ± 0.28
same,promoter activity interaction Z-score,[3]; [8],0.388 ± 0.35
same,promoter activity interaction Z-score,[3]; [9],0.233 ± 0.41
same,promoter activity interaction Z-score,[3]; [10],-0.266 ± 0.66
same,promoter activity interaction Z-score,[3]; [11],-0.361 ± 0.42
same,promoter activity interaction Z-score,[3]; [12],-0.326 ± 0.22
same,promoter activity interaction Z-score,[3]; [13],0.512 ± 0.58
same,promoter activity interaction Z-score,[3]; [14],0.0216 ± 0.97
same,promoter activity interaction Z-score,[3]; [15],-1.02 ± 0.35
same,promoter activity interaction Z-score,[3]; [16],-0.0279 ± 0.11
same,promoter activity interaction Z-score,[3]; [17],-0.2 ± 0.59
same,promoter activity interaction Z-score,[3]; [18],-1.15 ± 0.78
same,promoter activity interaction Z-score,[3]; [19],-0.885 ± 0.27
same,promoter activity interaction Z-score,[3]; [20],-0.942 ± 0.53
same,promoter activity interaction Z-score,[3]; [21],-0.571 ± 0.34
same,promoter activity interaction Z-score,[3]; [22],-0.828 ± 0.72
same,promoter activity interaction Z-score,[4]; [7],0.566 ± 0.055
same,promoter activity interaction Z-score,[4]; [8],1.44 ± 0.64
same,promoter activity interaction Z-score,[4]; [9],0.487 ± 0.029
same,promoter activity interaction Z-score,[4]; [10],0.99 ± 0.62
same,promoter activity interaction Z-score,[4]; [11],-0.0796 ± 0.041
same,promoter activity interaction Z-score,[4]; [12],0.19 ± 0.14
same,promoter activity interaction Z-score,[4]; [13],0.443 ± 0.039
same,promoter activity interaction Z-score,[4]; [14],1.04 ± 0.47
same,promoter activity interaction Z-score,[4]; [15],-0.0166 ± 0.45
same,promoter activity interaction Z-score,[4]; [16],1.08 ± 0.44
same,promoter activity interaction Z-score,[4]; [17],0.223 ± 0.44
same,promoter activity interaction Z-score,[4]; [18],0.195 ± 0.21
same,promoter activity interaction Z-score,[4]; [19],-0.492 ± 1.1
same,promoter activity interaction Z-score,[4]; [20],0.59 ± 0.34
same,promoter activity interaction Z-score,[4]; [21],0.0946 ± 0.17
same,promoter activity interaction Z-score,[4]; [22],0.391 ± 0.17
same,promoter activity interaction Z-score,[5]; [7],0.313 ± 0.3
same,promoter activity interaction Z-score,[5]; [8],-0.0502 ± 0.087
same,promoter activity interaction Z-score,[5]; [9],0.0422 ± 0.029
same,promoter activity interaction Z-score,[5]; [10],0.057 ± 0.13
same,promoter activity interaction Z-score,[5]; [11],-0.126 ± 0.1
same,promoter activity interaction Z-score,[5]; [12],-0.195 ± 0.067
same,promoter activity interaction Z-score,[5]; [13],0.0214 ± 0.095
same,promoter activity interaction Z-score,[5]; [14],-0.0763 ± 0.36
same,promoter activity interaction Z-score,[5]; [15],-0.137 ± 0.33
same,promoter activity interaction Z-score,[5]; [16],-0.217 ± 0.014
same,promoter activity interaction Z-score,[5]; [17],-0.165 ± 0.32
same,promoter activity interaction Z-score,[5]; [18],-0.531 ± 0.61
same,promoter activity interaction Z-score,[5]; [19],-0.578 ± 0.011
same,promoter activity interaction Z-score,[5]; [20],-0.284 ± 0.089
same,promoter activity interaction Z-score,[5]; [21],-0.408 ± 0.33
same,promoter activity interaction Z-score,[5]; [22],-0.418 ± 0.97
same,promoter activity interaction Z-score,[6]; [7],0.238 ± 0.82
same,promoter activity interaction Z-score,[6]; [8],1.52 ± 0.56
same,promoter activity interaction Z-score,[6]; [9],0.914 ± 0.84
same,promoter activity interaction Z-score,[6]; [10],0.608 ± 1.3
same,promoter activity interaction Z-score,[6]; [11],-0.0238 ± 0.039
same,promoter activity interaction Z-score,[6]; [12],0.952 ± 0.099
same,promoter activity interaction Z-score,[6]; [13],1.24 ± 0.98
same,promoter activity interaction Z-score,[6]; [14],1.3 ± 0.12
same,promoter activity interaction Z-score,[6]; [15],0.429 ± 0.87
same,promoter activity interaction Z-score,[6]; [16],1.04 ± 0.5
same,promoter activity interaction Z-score,[6]; [17],0.552 ± 0.78
same,promoter activity interaction Z-score,[6]; [18],0.284 ± 0.072
same,promoter activity interaction Z-score,[6]; [19],0.995 ± 0.41
same,promoter activity interaction Z-score,[6]; [20],0.554 ± 0.33
same,promoter activity interaction Z-score,[6]; [21],0.54 ± 0.74
same,promoter activity interaction Z-score,[6]; [22],0.774 ± 1.2
